In PubChem BioAssay AID651602 (The Scripps Research Institute Molecular Screening Center, 2012) one finds inhibition data, which are given here for 51 compounds.

Several values for one entry are separate records, joined by “and”; a condition that tells them apart may be missing. Equal entries are not always repeated. The whole screen tested about 360,000 compounds, of which about 950 (0.26%) were called active. No stated cut-off is given here; in the data, active means inhibition above about 11%; inactive means the rest. For the sample, actives were picked, then their nearest neighbours and some compounds at random.

This test in a line: growth loss of phage-infected E. coli, primary screen, RecBCD inhibitor project, absorbance, with phage, HTS (AID 651602). To be noted: at 11.9 µM, active compounds read high.
Consider `COC(=O)[C@]1(Cc2ccccc2)NC=C(C(=O)c2ccccc2)[C@@H]1c1cccc(OC)c1`, for which the inhibition is 0.08% (inactive). With `COc1cccc(-c2cnc(C(O)c3ccccc3OC)[nH]2)c1` (stereo unspecified) the figure was -1.64% (inactive); with `C=CCn1c(=O)c(C(=O)NCc2ccc3c(c2)OCO3)c(O)c2ccccc21`, 12.1% (active); with `CC(=O)c1c(C)n([O-])c2ccccc2[n+]1=O`, 25.5% (active).

Turning to `Nc1nc2c(ncn2[C@@H]2O[C@H](C(=O)N[C@H](Cc3ccccc3)C(=O)NCC3CCCCC3)[C@@H](O)[C@H]2O)c(=O)[nH]1`, the inhibition was 0.31% (inactive).

Regarding `COC(=O)c1ccc(CN2C(=O)[C@]3(OCCC=C[C@H]3C)c3c(Br)cccc32)cc1`, the inhibition was 1.58% (inactive). With `CCOC(=O)/C=C/c1ccccc1O`, the inhibition was 4.3% (inactive).

For `CCNC(=S)N(CCc1c(C)[nH]c2ccc(C)cc12)Cc1ccco1`, the inhibition was 13.2% (active).

As for `CCn1cc(C(=O)NCCO)c(=O)c2cc(F)c(N3CCN(C)CC3)cc21`, the inhibition is 92.5% (active). `Cc1cc(OC(=O)NCCc2ccc(F)cc2)ccc1F`: the inhibition was 1.19% (inactive). Take `O=C(NCc1ccccc1)[C@H]1CCCN1C(=O)[C@@H]1CCCN1C(=O)c1ccc(Cl)cc1Cl`: the inhibition was 1.72% (inactive). Regarding `CCCCCCCCN1C(=O)[C@@H](CC(=O)N2CCN(C(=O)OCC)CC2)C[C@@]2(C(=O)OC)C1=C[C@H](C1CCCC1)O[C@@H]2C`, the inhibition was 0.85% (inactive). With `CC[C@H](C)[C@H]1CNC(=O)C(=O)N1CC1CCN(CCc2ccc(OC)c(OC)c2)CC1` the figure was 1.03% (inactive); with `C[C@H](CO)N1C[C@H](C)[C@@H](CN(C)C(=O)Nc2ccccc2F)OCc2cn(nn2)CCCC1=O`, 0.72% (inactive). Consider `COc1ccccc1NC(=S)N1CCN(c2ccc(F)cc2)CC1`, for which the inhibition is 2.7% (inactive). For the compound `CN(NS(=O)(=O)c1cccs1)c1ncc(C(F)(F)F)cc1Cl`, the inhibition was 1.24% (inactive).

For the compound `O=C(/C=C/c1ccc(F)cc1)NC(=S)NNC(=O)c1cccnc1`, the inhibition is -5.76% (inactive). With `O=C(NS(=O)(=O)c1cccs1)[C@H]1O[C@@H](n2ccc(=O)[nH]c2=O)[C@H](O)[C@@H]1O` the figure was 3.33% (inactive); with `Cc1nc(NC(=O)C(C)(C)C)sc1[N+](=O)[O-]`, 0.38% (inactive); with `COc1ccc(C2=CN(Cc3ccccc3)C(c3ccc(OC)cc3)CC2=O)cc1` (stereo unspecified), 3.64% (inactive). Take `O=c1[nH]c(-c2ccccc2)cn1C1CCN(Cc2ccc(-c3nc4ccc(F)cc4nc3-c3ccccc3)cc2)CC1`: the inhibition is 0.95% (inactive). For `CC(C)(C)C(c1nc2ccccc2[nH]1)n1c(Cc2csc3ccccc23)nc2ccccc21` (stereo unspecified), the inhibition is -0.16% (inactive). With `COC(=O)[C@]12C[C@H](CC(=O)NCc3ccc(C)o3)C(=O)N(CCC3=CCCCC3)C1=C[C@H](C(C)(C)C)O[C@@H]2C` the figure was 1.32% (inactive); with `COc1ccc2c(c1)c(=Cc1ccc(N(C)C)cc1)c1cc(-c3ccccc3)[n+](C)n12`, 23.7% (active); with `Cc1ccc(C)c(CN2CCC(CNC(=O)C3CCCN(c4ncnc5c4nc4n5CCCCC4)C3)CC2)c1` (stereo unspecified), 3.47% (inactive). With `O=C(Nc1ccc(Cl)c(Cl)c1)N1CC=C(c2ccccc2)CC1` the figure was 3.32% (inactive); with `Cc1c(C=O)c2ccccc2n1CC(=O)O`, 0.31% (inactive). With `COC(=O)C(C)N=Cc1ccccc1` (stereo unspecified) the figure was 0.77% (inactive); with `COC(=O)c1cc2c(c3c4cc(F)ccc4n(S(=O)(=O)c4ccccc4)c13)C(=O)N(Cc1ccccc1OC)C2`, 0.23% (inactive).

As for `CC1CCCN(c2cccc3c2S(=O)(=O)N(Cc2ccc(F)cc2)[C@@H](C)[C@H](c2ccccc2)O3)C1` (stereo partly specified), the inhibition was 1.59% (inactive). `O=C(NNS(=O)(=O)Cc1ccccc1)c1ccc([N+](=O)[O-])cc1`: the inhibition is 4.99% (inactive). For `COC(=O)[C@]12C[C@H](CC(=O)NCCc3ccccc3OC)C(=O)N(Cc3ccccc3)C1=C[C@H](C(C)C)O[C@@H]2C1CC1`, the inhibition is 1.94% (inactive).

Regarding `O=C(NCc1ccccc1)[C@@H]1CCCN1C(=O)[C@H]1CCCN1C(=O)c1cccc(Cl)c1`, the inhibition was 1.16% (inactive). With `Oc1c(Cl)cc(Cl)c(Cl)c1Cc1c(O)c(Cl)cc(Cl)c1Cl` the figure was 17.2% (active); with `CC(C)(C)n1nc(C2CC2)c(Br)c1NC(=O)c1ccccc1F`, 3.69% (inactive); with `CCCCNc1cccc2c1S(=O)(=O)N[C@@H](C)CO2`, 2% (inactive). With `COCCCNC(=O)C[C@H]1C[C@@]2(C(=O)OC)C(=C[C@H](C(C)(C)C)O[C@@H]2C)N(Cc2ccc3c(c2)OCO3)C1=O` the figure was 0.08% (inactive). Consider `COC(=O)N1Cc2ccnnc2CC1c1ccccc1Br` (stereo unspecified), for which the inhibition is 3.01% (inactive). As to `C=CCn1c(=O)c(C(=O)Nc2ncccc2O)c(O)c2ccccc21`, the inhibition is 3.7% (inactive).

As to `O=S1(=O)c2ccc(Br)cc2-n2nncc2CN1Cc1cccc(Cl)c1`, the inhibition was -0.4% (inactive).

In the case of `Cc1ccc(/C=N/NC(=O)C2=NNC(c3ccccc3)(c3ccccc3)C2)c(O)c1`, the inhibition is 16.3% (active). With `Oc1cccc(/C=N/Nc2ccc(Cl)nn2)c1O`, the inhibition is 13.1% (active). On to `CCCCCCn1cc(C(=O)O)c(=O)c2cc(F)c(N3CCCCC3)cc21`, for which the inhibition is 1.18% (inactive).

On to `CO/N=C(\C(=O)N[C@@H]1C(=O)N2C(C(=O)O)=C(COC(C)=O)CS[C@H]12)c1csc(N)n1` (stereo in doubt), for which the inhibition was 101% (active) and 100% (active) and 99.7% (active). With `CC(C)C[C@H](NC(=O)CC1CCCC1)C(=O)N1CCC[C@H]1C(=O)NCc1ccccc1` the figure was -1.58% (inactive).

Turning to `CC(C)CNc1cccc2c1S(=O)(=O)N[C@H](C)CO2`, the inhibition was 5.2% (inactive).

Turning to `CCCCCCCCN1C(=O)[C@@H](CC(=O)NCc2ccc(C)o2)C[C@@]2(C(=O)OC)C1=C[C@H](C(C)(C)C)O[C@@H]2C`, the inhibition was 4.26% (inactive). Take `CCOC(=O)C1CSCCS(=O)(=O)N1Cc1ccc(Cl)cc1` (stereo unspecified): the inhibition was 0.55% (inactive). On to `O=C(/C=C/c1ccc([N+](=O)[O-])o1)NNC(=O)c1ccc(F)cc1`, for which the inhibition was 29.6% (active). With `O=C(CN1CCN(c2ccc(Cl)cc2)CC1)c1ccccc1` the figure was 4.29% (inactive); with `Cc1cn(C2OC[C@@H](O)[C@@H]2CO)c(=O)[nH]c1=O` (stereo partly specified), 0.95% (inactive).
